This is an account of results in PubChem BioAssay (NCATS).

Inconclusive results are not listed. Values without a mark were called inactive. The source made the active and inactive calls. The call rests on the fitted dose curve; in most records, active means well fitted activation curve with a large enough effect; inconclusive means small, poorly fitted or top-dose-only effect; inactive means flat fitted curve, though single readings scatter.
Potency means the concentration at half of the fitted maximal effect.

Sequence of D(1A) dopamine receptor (Homo sapiens) (P21728 whole entry, looked up): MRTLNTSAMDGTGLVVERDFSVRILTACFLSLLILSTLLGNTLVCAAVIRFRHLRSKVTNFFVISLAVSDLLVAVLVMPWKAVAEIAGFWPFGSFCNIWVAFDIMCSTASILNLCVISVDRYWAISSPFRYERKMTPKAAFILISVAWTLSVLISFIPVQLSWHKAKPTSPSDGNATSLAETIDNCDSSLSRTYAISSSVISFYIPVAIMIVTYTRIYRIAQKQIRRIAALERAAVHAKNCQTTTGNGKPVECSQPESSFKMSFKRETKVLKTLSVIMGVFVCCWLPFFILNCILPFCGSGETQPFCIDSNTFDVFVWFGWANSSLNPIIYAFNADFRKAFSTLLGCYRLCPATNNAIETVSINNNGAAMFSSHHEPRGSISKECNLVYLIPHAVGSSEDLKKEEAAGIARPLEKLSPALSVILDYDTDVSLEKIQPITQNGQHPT

This assay deals with D(1A) dopamine receptor (Homo sapiens) (UniProt P21728). Description: HTS Assay for Allosteric Agonists of the Human D1 Dopamine Receptor: Primary Screen for Agonists (AID 488981). On activation: 0% is about no effect. The following applies: Inducible HEK293 T-REx D1 cells, calcium-flux fluorescence, 180 s kinetic; series mostly up to 41.8 µM; activation: at the top concentration. The source says:
Dopamine receptors (DARs) are involved in the etiology and/or therapy of a number of neuropsychiatric and endocrine disorders. For instance, all receptor-based antiparkinsonian drugs work via stimulating the […] DAR subtype whereas all FDA-approved antipsychotic agents are antagonists of this receptor. […] There are three different types of allosteric modulators that we are seeking, two of which will stimulate or augment receptor signaling, allosteric agonists and potentiators, while the third, allosteric antagonists, will attenuate receptor signaling. The present primary screening assay measures compound agonism by tracking calcium flux in a […], inducible Hek293 Trex D1 cell line.
Freshly passaged cells are plated in 1536 well black, clear bottom plates at a density of 4000 cells/well in 3 ul of complete media containing 1x tetracycline inducer. After an overnight incubation at 30 C in 5% CO2, cells are loaded with 2 ul of the no wash Calcium Assay Kit (ABD Bioquest) and incubated at room temperature for 30 to 90 minutes. A 10 cycle (1 second/cycle) baseline measurement is taken and then the FDSS online 1536 pintool delivers 23 nl of compound library (as well as dopamine controls) to the plate. The plate is measured for kinetically at 1 cycle/sec for 180 seconds and is considered to be the agonist portion of the assay (eg, compounds which activate a positive calcium response during this portion are flagged as potential agonists). Following the 180 second read, 1 ul of an EC20 of dopamine is delivered by an onboard pipette head. Measurements are taken kinetically for an additional 180 seconds.
Consider `Clc1ccc2nsnc2c1NC1=NCCN1`, for which the “activation” value was 1.96%.
On the same count and under the same terms, the value for `CC(C)NCC(O)COc1ccc(CCOCC2CC2)cc1` (stereo not given) was 7.35%; that for `CS(=O)(=O)Nc1ccc([N+](=O)[O-])cc1Oc1ccccc1` was 2.43%.
Still for that read-out and setting: the value for `COc1nc(C)nc(Cl)c1NC1=NCCN1` was -0.846%; that for `CN(C)c1nc(N(C)C)nc(N(C)C)n1` was -0.37%; that for `CN1CCN2c3ccccc3Cc3ccccc3C2C1` (stereo not given) was 1.48%.
Take `Cc1cc(C(C)(C)C)c(O)c(C)c1CC1=NCCN1`: the “activation” value was -0.211%.
`CCCNCC(O)COc1ccccc1C(=O)CCc1ccccc1` (stereo not given): the “activation” value is 28.8%.
Consider `Cc1ccc(C(=O)Nc2ccc(S(=O)(=O)O)c3cc(S(=O)(=O)O)cc(S(=O)(=O)O)c23)cc1NC(=O)c1cccc(NC(=O)Nc2cccc(C(=O)Nc3cc(C(=O)Nc4ccc(S(=O)(=O)O)c5cc(S(=O)(=O)O)cc(S(=O)(=O)O)c45)ccc3C)c2)c1`, for which the “activation” value was 0.899%.
Consider `O=C(c1ccc(F)cc1)C1CCN(CCn2c(=O)[nH]c3ccccc3c2=O)CC1`, for which the “activation” value is 4.81%.
For `Cc1cnc(C(=O)NCCc2ccc(S(=O)(=O)NC(=O)NC3CCCCC3)cc2)cn1`, the “activation” value is -1.27%.
In the case of `Cc1cn([C@H]2C=C[C@@H](CO)O2)c(=O)[nH]c1=O`, the “activation” value is -0.264%.
For `COc1ccccc1OCCNCC(O)COc1cccc2[nH]c3ccccc3c12` (stereo not given), the “activation” value was 20.4%.
With `CN1CCC(=C2c3ccccc3C=Cc3ccccc32)CC1`, the “activation” value is 14.2%.
Consider `O=c1c(O)c(-c2ccc(O)c(O)c2)oc2cc(O)cc(O)c12`, for which the “activation” value is 11.2%.
Still for that read-out and setting: to `O=C1c2c(O)ccc(O)c2C(=O)c2c(NCCNCCO)ccc(NCCNCCO)c21` belongs 0%; to `COc1cc2nc(N(C)CCCNC(=O)C3CCCO3)nc(N)c2cc1OC` (stereo not given), -1.37%; to `Nc1ccn([C@H]2CC[C@@H](CO)O2)c(=O)n1`, 0.159%.
For `NCCCCCC(=O)O`, the “activation” value is -0.423%.
`OCCN(CCO)c1nc(N2CCCCC2)c2nc(N(CCO)CCO)nc(N3CCCCC3)c2n1`: the Potency is 10 µM (active).
Consider `Cc1cc(C(C)(C)C)cc(C)c1CC1=NCCN1`, for which the “activation” value was 1.48%.
In the case of `NCCS(=O)(=O)O`, the “activation” value was -0.74%.
For `CCN1CCCC1CNC(=O)c1cc(S(=O)(=O)CC)c(N)cc1OC` (stereo not given), the “activation” value was -0.74%.
For the compound `CC(C(=O)O)c1cccc(C(=O)c2ccccc2)c1` (stereo not given), the “activation” value was -0.37%.
Consider `CCC1(C)CC(=O)NC1=O` (stereo not given), for which the “activation” value was -0.0529%.
Regarding `Clc1ccccc1C(c1ccccc1)(c1ccccc1)n1ccnc1`, the “activation” value is 8.41%.
In the case of `COc1cc2nc(N3CCN(C(=O)C4COc5ccccc5O4)CC3)nc(N)c2cc1OC` (stereo not given), the “activation” value is 1.64%.
On to `O=C(Nc1ccc([N+](=O)[O-])cc1Cl)c1cc(Cl)ccc1O`, for which the “activation” value was 5.55%.
For `OCCN1CCN(CCCN2c3ccccc3Sc3ccc(C(F)(F)F)cc32)CC1`, the “activation” value is 12.9%.
`CC(COc1ccccc1)N(CCCl)Cc1ccccc1` (stereo not given): the “activation” value is 0.0529%.
Same read-out and setting: the value for `O=C1N(c2ccccc2)c2ccccc2C1(Cc1ccncc1)Cc1ccncc1` was -1.43%.
Turning to `CN(C)CCOC(c1ccccc1)c1ccccc1`, the “activation” value was 7.03%.
For the compound `CN(C)C(=O)C(CCN1CCC(O)(c2ccc(Cl)cc2)CC1)(c1ccccc1)c1ccccc1`, the “activation” value was 24.5%.
Turning to `CCOC(=O)c1ncn2c1CN(C)C(=O)c1cc(F)ccc1-2`, the “activation” value is -0.264%.
On the same count and under the same terms, the value for `COc1ccc(CCN(C)CCCC(C#N)(c2ccc(OC)c(OC)c2)C(C)C)cc1OC` (stereo not given) was 10.7%.
In the case of `O=c1c(-c2ccc(O)cc2)coc2cc(O)cc(O)c12`, the “activation” value was 4.92%.
Turning to `O=c1[nH]cc(F)c(=O)[nH]1`, the “activation” value is -0.264%.
In the case of `O=C1Cc2cc(CCN3CCN(c4nsc5ccccc45)CC3)c(Cl)cc2N1`, the “activation” value was -1.8%.
With `Cn1c(=O)c2[nH]cnc2n(C)c1=O`, the “activation” value was -0.529%.
On the same count and under the same terms, to `NS(=O)(=O)c1cc2c(cc1Cl)NCNS2(=O)=O` belongs -0.793%.
